Compounds with a hit are over-represented: about 2.4% of the library has one in this group of screens.
POLH inh: inhibitors of human DNA polymerase eta; 390,000 tested, 1.2% active; Potency, µM (highest dose often 114 µM), for the others: at the highest dose activity change, negative = inhibition, most hits filed as inhibitors; recombinant Pol eta, fluorescent DNA replication assay; Q9Y253; further: on the % scale 0 is the no-effect control and ±100 the full control effect
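Fluorescent replication assay: 50 nM final substrate added after a 15 min room-temperature compound preincubation with 10 nM enzyme. Signal taken at 0 min and again at 10 min.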
GLS inhibitor: blocks human kidney-isoform glutaminase activity; O94925; GLS enzymatic activity, qHTS titration; Potency, µM (doses to about 45.5 µM), without a hit: top-dose activity change, negative = inhibition, usual class: inhibitors; 410,000 tested, 0.21% active; AID 624170; further: on the % scale 0 is the no-effect control and ±100 the full control effect
Target sequence (O94925 whole entry, looked up, canonical isoform): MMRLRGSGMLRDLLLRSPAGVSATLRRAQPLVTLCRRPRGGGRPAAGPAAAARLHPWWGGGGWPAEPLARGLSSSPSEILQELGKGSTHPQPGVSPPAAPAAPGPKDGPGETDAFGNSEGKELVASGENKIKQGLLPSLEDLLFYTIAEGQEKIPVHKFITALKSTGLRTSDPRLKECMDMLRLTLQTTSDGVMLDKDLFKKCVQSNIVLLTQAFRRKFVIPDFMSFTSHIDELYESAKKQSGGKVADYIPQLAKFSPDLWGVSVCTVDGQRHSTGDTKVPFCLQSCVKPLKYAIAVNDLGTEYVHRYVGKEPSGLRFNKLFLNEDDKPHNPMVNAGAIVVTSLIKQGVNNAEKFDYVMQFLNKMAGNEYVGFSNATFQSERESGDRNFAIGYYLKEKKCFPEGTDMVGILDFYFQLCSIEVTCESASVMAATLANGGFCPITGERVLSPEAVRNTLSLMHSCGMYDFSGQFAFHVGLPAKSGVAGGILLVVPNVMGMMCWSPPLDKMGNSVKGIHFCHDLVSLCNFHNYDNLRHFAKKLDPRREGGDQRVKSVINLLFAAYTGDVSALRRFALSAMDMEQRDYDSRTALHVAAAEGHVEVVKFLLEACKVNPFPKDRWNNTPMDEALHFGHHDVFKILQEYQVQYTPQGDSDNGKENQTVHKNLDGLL
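Enzyme dispensed in phosphate buffer (45 mM, pH 8.2, 0.02% Tween-20), compounds pinned in, then 1 mM L-glutamine solution and the glutamate oxidase–HRP–Amplex Red mix added; fluorescence read immediately and again after 30 min at room temperature.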
Pol kappa inh: blocks human DNA polymerase kappa activity; Q9UBT6; purified Pol kappa, fluorescent DNA synthesis assay, 10 min; Potency, µM (titrated, usually from 107 µM), for the others: at the top dose activity, negative = inhibition, most hits filed as inhibitors; 400,000 tested, 0.53% active; further: on the % scale 0 is the no-effect control and ±100 the full control effect
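Fluorescent qHTS in 1536-well format: enzyme (10 nM) and compound sat 15 min at room temperature before 50 nM substrate (final) was added. Signal taken at 0 and 10 min; no-enzyme buffer wells were negative controls.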
POLI inh: blocks human DNA polymerase iota activity | Q9UNA4 | Pol iota fluorescent replication assay, 10 min | Potency, µM (titrated, usually from 115 µM), without a hit: at the highest dose activity, negative = inhibition, usual class: inhibitors | 390,000 tested, 1% active | AID 588590
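Pol iota at 10 nM preincubated 15 min with compounds at room temperature; reaction started with fluorescent substrate, 50 nM final. Fluorescence read kinetically at 0 and 10 min; buffer-only wells as negative control.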
KAT2A inh: inhibitors of human GCN5L2 histone acetyltransferase. Q92830. GCN5L2 HAT assay, ThioGlo1 CoA-SH fluorescence. Potency, µM (top dose mostly 58.9 µM), without a hit: at the top dose activity change, negative = inhibition, usual class: inhibitors. 390,000 tested, 0.21% active. AID 504327; further: on the % scale 0 is the no-effect control and ±100 the full control effect
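qHTS, 1536-well. 20nM enzyme, pH 7.5 HEPES/EDTA/Tween-20 buffer; 15 min compound preinc., RT. Start: 75uM H3(1-25), 70uM AcCoA, 50uM ThioGlo1. Read Ex340/Em540 at t=0 (autofluorescence flag) and t=20 min.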
POLB inh: blocks human DNA polymerase beta activity; Pol beta primer extension/strand displacement, fluorescence kinetic; 340,000 tested, 1.3% active; P06746; Potency, µM (highest dose often 114 µM), for inactives: at the top dose activity change, negative = inhibition, usual class: inhibitors; further: on the % scale 0 is the no-effect control and ±100 the full control effect
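Enzyme-only controls used 10 nM Pol beta; buffer lacking enzyme served as negative control. Compound preincubated 15 min, then 50 nM substrate added; 0 and 10 min reads at room temperature.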
* = called active by the depositor; [ ] = another dose, or the depositor's remark. The call rests on the fitted dose curve; in most records, active means well fitted inhibition curve with a large enough effect; inconclusive means small, poorly fitted or top-dose-only effect, or another doubt; inactive means no such curve, though single readings can be large or run the other way. Potency means the concentration at half of the fitted maximal effect.

For C[C@@H]1O[C@@H](O[C@H]2[C@H](O)[C@@H](O)[C@H](Oc3c(-c4ccc(O)c(O)c4)oc4cc(O)cc(O)c4c3=O)O[C@@H]2CO)[C@H](O)[C@H](O)[C@H]1O the results were POLH inh inconclusive, GLS inhibitor 38.3%, Pol kappa inh inconclusive, POLI inh inconclusive and KAT2A inh -8.0%.
Screening COc1ccc(-c2coc3cc(O)ccc3c2=O)c(O)c1O returned Pol kappa inh 1.78µM* and KAT2A inh inconclusive.
CCn1cc(C(=O)O)c(=O)c2cc(F)c(N3CCN(S(=O)(=O)c4ccc(NC(C)=O)cc4)CC3)cc21 was read as POLH inh inconclusive, GLS inhibitor 2.1%, Pol kappa inh -36.6%, POLI inh -19.4%, KAT2A inh -28.9% and POLB inh 20µM*.
Screening CN=C1C=CC(=C(c2ccc(N(C)C)cc2)c2ccc(N(C)C)cc2)C=C1 returned GLS inhibitor -8.3%, Pol kappa inh -6.4%[19.4 µM] and KAT2A inh -22.5%.
COc1cc(OC)c(/C=C/c2cc[n+](C)c3ccccc23)c(OC)c1 was read as Pol kappa inh 0.7% and POLI inh 9.3%.
CC(Oc1ccccc1)C(=O)NC1C(=O)N2C(C(=O)O)C(C)(C)S[C@@H]12 (stereo partly specified) was read as Pol kappa inh -9.2%[60.1 µM] and KAT2A inh 8.0%.
For Cc1cc2c(=O)c(C(=O)c3ccncc3)cn(CC(=O)Nc3cccc(C)c3C)c2cc1C the results were POLH inh -23.7%, GLS inhibitor -13.2%, Pol kappa inh 2.3%[60.1 µM], POLI inh inconclusive, KAT2A inh -4.1% and POLB inh 39.8µM*.
CCSC(=O)N1CCN(/[N+]([O-])=N/Oc2ccc([N+](=O)[O-])cc2[N+](=O)[O-])CC1 was read as Pol kappa inh 0.7% and POLI inh inconclusive.
CCCCCCCCCCCCCc1ccco1 was read as Pol kappa inh -8.4%[60.1 µM] and KAT2A inh 2.5%.
Cc1ccnc2c(Cl)cccc12 was read as Pol kappa inh 0.1% and POLI inh 34.7%.
COc1ccc(C2CC(=O)c3c([nH]c(C(=O)OC(C)C)c3C)C2)cc1OC (stereo unspecified) was read as POLH inh 2.9%, GLS inhibitor -0.3%, Pol kappa inh -3.0%, POLI inh 20.0%, KAT2A inh -19.0% and POLB inh 2.1%.
O=C(COC(=O)c1cc(-c2ccco2)nc2ccccc12)NCc1ccc2c(c1)OCO2 was read as POLH inh inconclusive, GLS inhibitor -5.3%, Pol kappa inh -5.4%, POLI inh -13.1%, KAT2A inh -7.9% and POLB inh 28.2µM*.
Screening N#Cc1ccc2sn(-c3ccccc3)c(=O)c2c1 returned POLH inh -13.1% and GLS inhibitor 6.31µM*.
Screening C=C(NC(=O)C(=C)NC(=O)c1csc(C2=NC3c4csc(n4)C4NC(=O)c5csc(n5)C(C(C)(O)C(C)O)NC(=O)C5CSC(=N5)/C(=C/C)NC(=O)C(C(C)O)NC(=O)c5csc(n5)C3(CC2)NC(=O)C(C)NC(=O)C(=C)NC(=O)C(=C)NC(=O)C(C(C)C)NC2C=Cc3c(C(C)O)cc(nc3C2O)C(=O)OC4C)n1)C(N)=O (stereo unspecified) returned POLH inh inconclusive, GLS inhibitor -5.0%, Pol kappa inh -18.9% and POLI inh 22.4µM*.
Screening CCOc1ccc2nc3cc(N)ccc3c(N)c2c1 returned GLS inhibitor -27.7%, Pol kappa inh 22.4µM* and KAT2A inh inconclusive.
Cc1cc(-c2ccccc2)nc2c(Br)c(C(=O)O)nn12 was read as POLH inh 7.94µM*, GLS inhibitor 15.8µM*, Pol kappa inh 79.4µM* and POLI inh 11.2µM*.
CC(=O)C(C(C)=O)C1(O)C(=O)c2ccccc2C1=O was read as POLH inh 89.1µM*, GLS inhibitor 2.8%, Pol kappa inh -2.4%, POLI inh 3.16µM*, KAT2A inh -0.6% and POLB inh inconclusive.
Screening Cc1ccc(NC(=O)CCSc2nc(-c3ccco3)cc(C(F)(F)F)n2)cc1F returned POLH inh -17.5%, GLS inhibitor 2.8%, Pol kappa inh 3.0%, POLI inh -13.3%, KAT2A inh -5.6% and POLB inh 0.7%.
Screening CCc1ccc(NS(=O)(=O)c2cc(OC)ccc2OC)cc1 returned POLH inh -19.5%, GLS inhibitor 46.6%, Pol kappa inh -9.0%[60.1 µM], POLI inh 19.7%, KAT2A inh -8.0% and POLB inh -1.9%.
Screening O=C(O)/C=C/C(=O)c1ccc(O)cc1 returned POLH inh 3.3%, GLS inhibitor 8.4%, Pol kappa inh -19.5%, POLI inh 17.8µM*, KAT2A inh -6.4% and POLB inh 0.3%.
`COc1ccc(/C=C2\SC(=Nc3ccccc3Cl)NC2=O)c(OC)c1` gave POLH inh -18.5% and GLS inhibitor 2.2%.
`O=C(/C=C/c1ccco1)NCCCN1CCN(CCCNC(=O)/C=C/c2ccco2)CC1` gave POLH inh -12.8%, GLS inhibitor 7.6%, Pol kappa inh -10.4%, POLI inh 3.2%, KAT2A inh -0.6% and POLB inh 21.8%.
For O=C(NNc1nc2c(F)cccc2s1)c1cc(=O)c2ccccc2o1 the results were POLH inh inconclusive, GLS inhibitor 0.7%, Pol kappa inh -17.8%, POLI inh 22.4µM*, KAT2A inh -18.7% and POLB inh inconclusive.
Screening COc1ccc(N=C2S/C(=C\c3ccco3)C(=O)N2CC(C)C)cc1 returned POLH inh -10.1%, GLS inhibitor -13.8%, Pol kappa inh -2.3%, POLI inh -3.2%, KAT2A inh -5.6% and POLB inh 79.4µM*.
`CCCn1c(=O)c2c(C(=O)OCC)cc(-c3ccco3)nc2n(CCC)c1=O` gave POLH inh -8.0%, GLS inhibitor -0.3%, Pol kappa inh -7.8%, POLI inh 7.0%, KAT2A inh -11.5% and POLB inh 13.8%.
`O=c1c(C(c2nnnn2C2CCCCC2)N2CCCCC2)coc2ccc(Cl)cc12` (stereo unspecified) gave POLH inh -13.3%, GLS inhibitor 10.8%, Pol kappa inh -9.1%, POLI inh 8.2%, KAT2A inh 0.1% and POLB inh 100µM*.
For O=C(COc1ccccc1)Nc1nc(-c2cccnc2)cs1 the results were POLH inh inconclusive, GLS inhibitor 1.0%, Pol kappa inh -14.1%, POLI inh -5.8% and KAT2A inh -0.1%.
